Measured values reported in PubChem BioAssay (NCATS).
Inconclusive results are not listed. Where a call stands in place of a potency, no number is given. The source made the active and inactive calls. The call rests on the fitted dose curve; in most records, active means well fitted inhibition curve with a large enough effect; inconclusive means small, poorly fitted or top-dose-only effect; inactive means flat fitted curve, though single readings scatter. *1 amine or outer side, *2 acyl side, *3 side chain or, on linkers, in order; H or OH if unused. Where a SMILES comes first, the peptide text is derived from it. Bridges are numbered along the chain shown (N, C = ends). [ ]: non-standard residue; d: D form. The star is where a group is joined. X5 = NC1=N[C@@H]([C@H](N[*:1])C(=O)[*:2])C[C@H](O)N1; ΔAla(Z-3-ureido) = NC(=O)N/C=C(\N)C(=O)O; β3hOrn = NCCC[C@H](N)CC(=O)*; Dap = NC[C@H](N)C(=O)O

Experiment: P-glycoprotein substrates identified in KB-8-5-11 adenocarcinoma cell line, qHTS therapeutic library screen (AID 1346987); further: nearly all actives have a fitted effect of over 65% in size
Conditions: KB-8-5-11 (P-gp overexpressing) viability, CellTiter-Glo, 72 h; series mostly up to 44.5 µM
In short: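 Compounds are pinned in dose-response onto KB-8-5-11 cells (500 cells/well, colchicine-free medium) and left 72 h at 37 degree C. CellTiter-Glo luminescence then yields AC50 values.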

SMILES	Potency
CC(C)(C)c1ccc2c(S(=O)(=O)O)c(C(C)(C)C)ccc2c1	inactive
CC12CCC(C[N+](C)(CCC[N+](C)(C)C)C1)C2(C)C (stereo not given)	inactive
Nc1nc(/C(=C/CC(=O)O)C(=O)N[C@@H]2C(=O)N3C(C(=O)O)=CCS[C@H]23)cs1	inactive
OCl	inactive
CC(C)CCCCCCc1ccc(O)cc1	inactive
OC[C@H]1OC([S-])[C@H](O)[C@@H](O)[C@@H]1O.[Au+] (stereo not given in full)	inactive
CCCC(=O)Nc1c(I)cc(I)c(CC(CC)C(=O)O)c1I (stereo not given)	inactive
C=Cc1ccc(S(=O)(=O)O)cc1	inactive
O=C1NC(=O)[C@H]2[C@@H]1[C@@H]1C=C[C@H]2C1	inactive
Cc1cc(O)c2c(c1)O[C@@]1(C)CC[C@H]3C(C)(C)CCCC34CO[C@@H]2[C@H]41 (stereo not given in full)	inactive
O=C(O)CCC/C=C\C[C@@H]1[C@@H](/C=C/[C@@H](O)COc2cccc(Cl)c2)[C@H](O)C[C@@H]1O	inactive
O=C(NCCNCC(O)COc1ccc(O)cc1)N1CCOCC1 (stereo not given)	inactive
CCC[C@@H]1C[C@@H](C(=O)N[C@@H]([C@H]2O[C@H](SC)[C@H](O)[C@@H](O)[C@H]2O)[C@H](C)Cl)N(C)C1	inactive
NCCC[C@H](N)CC(=O)N[C@H]1CNC(=O)[C@H]([C@H]2C[C@H](O)NC(N)=N2)NC(=O)/C(=C/NC(N)=O)NC(=O)[C@H](CO)NC(=O)[C@H](CO)NC1=O (β3hOrn-[Dap]SS[ΔAla(Z-3-ureido)][X5]; lactam 1-C)	inactive
O=C(CO)[C@@H](O)[C@H](O)[C@@H](O)C(=O)O	inactive
